Assays:
[1] = target: T1, Aspartate--tRNA(Asp/Asn) ligase (Mycobacterium tuberculosis (strain ATCC 25618 / H37Rv)) (UniProt P9WFW3); assay: Assay for Asp RNA synthetase-1 from Mycobacterium tuberculosis; format: functional; set-up: scale not given: direction of the effect not stated beside the values; settings: 30 µM; further: in the data most compounds retested in dose-response had high values
T1 sequence (whole entry): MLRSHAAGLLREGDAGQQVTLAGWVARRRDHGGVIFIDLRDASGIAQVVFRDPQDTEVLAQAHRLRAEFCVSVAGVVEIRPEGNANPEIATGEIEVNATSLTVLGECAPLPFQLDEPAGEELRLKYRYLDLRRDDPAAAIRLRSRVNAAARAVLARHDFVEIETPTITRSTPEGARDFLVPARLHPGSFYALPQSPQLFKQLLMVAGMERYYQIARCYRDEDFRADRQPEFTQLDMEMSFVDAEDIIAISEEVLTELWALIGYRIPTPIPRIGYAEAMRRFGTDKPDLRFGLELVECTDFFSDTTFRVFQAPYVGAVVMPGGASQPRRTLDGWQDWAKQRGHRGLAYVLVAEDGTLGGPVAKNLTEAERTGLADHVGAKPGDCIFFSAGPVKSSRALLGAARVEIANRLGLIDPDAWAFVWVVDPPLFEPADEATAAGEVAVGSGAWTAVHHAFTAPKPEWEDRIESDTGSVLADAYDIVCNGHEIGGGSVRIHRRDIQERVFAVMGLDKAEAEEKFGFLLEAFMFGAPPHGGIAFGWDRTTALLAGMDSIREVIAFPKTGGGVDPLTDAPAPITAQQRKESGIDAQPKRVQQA

[2] = target: Shiga toxin 2 (Escherichia coli O157:H7) (UniProt P09385+P09386); assay: E. coli 0.157:H7 Shiga Toxin SOP - stx2 screening assay; format: functional; set-up: scale not given: direction of the effect not stated beside the values; settings: 30 µM

| SMILES | Percent Effect [1] | Percent Effect [2] |
| --- | --- | --- |
| Cc1c[nH]c(CN(C)C(=O)C2CC(=O)N(Cc3ccncc3)C2)n1 (stereo unspecified) | 2.33% | -32.5% |
| CCCOc1cc(CNC(=O)Nc2cccnc2N2CCCC2)ccn1 | 1.75% | -9.71% |
| CNS(=O)(=O)Cc1ccc(CNC(=O)c2ccc(C)[nH]c2=O)cc1 | -0.577% | -39.3% |
| CC(Cc1ccco1)NC(=O)Nc1ccc(N2CCOCC2)nc1 (stereo unspecified) | -3.59% | 15% |
| CC(C)(C)c1ccc(C2(C(=O)NCCCS(C)(=O)=O)CC2)cc1 | 8.98% | -49.3% |
| Cc1ccc(=O)n(CC2(O)CCN(Cc3cc(C)c(O)c(C)c3)CC2)n1 | -3.32% | -78.5% |
| O=C(NCc1cc(O)ncn1)C1COc2ccccc2C1 (stereo unspecified) | -3.92% | 12.8% |
| CCCc1n[nH]c(C2CN(Cc3nnc(C4CC4)o3)CCO2)n1 (stereo unspecified) | -8.48% | -20.6% |
| Cc1cc(C)n(C2CCCN(C(=O)CCCNc3ncccn3)C2)n1 (stereo unspecified) | -5.54% | -43.3% |
| CC(=O)N1[C@H](CN(C)C)C[C@@H]2CN(C(=O)c3cccc(F)c3)CC[C@@H]21 | -0.523% | -3.85% |
| Cc1nc(C)n(CC2CCCN(CCNC(=O)OC(C)(C)C)C2)n1 (stereo unspecified) | -2.36% | 7.06% |
| O=C(NCCN1CCOCC1)c1cc(-c2ccc3c(c2)CCO3)n[nH]1 | 2.35% | -67.8% |
| Cc1nc(C)n(CC2CCCCN2CCCS(=O)(=O)N(C)C)n1 (stereo unspecified) | 1.48% | -34.2% |
| COc1cccc(CN(C)C(=O)CSc2ccc3c(c2)OCCO3)c1 | 0.12% | 7.23% |
| NC(=O)NCC1CCCCN1C(=O)c1cccc(C(F)(F)F)c1 (stereo unspecified) | 2.58% | 11.1% |
| CCCNCC1(O)CCCN(Cc2cccc(C)c2)C1=O (stereo unspecified) | -0.345% | 0.574% |
| Cc1cnc(C(=O)N2CCCN(Cc3csc(C)n3)CC2)cn1 | -0.524% | -41.5% |
| COc1ccc(C[C@H]2CN(C(=O)c3ccncc3)CC[C@@H]2OC)cc1 | 1.64% | -22.2% |
| Cc1cc(C)c(CNC(=O)C2CCCN(c3cnccn3)C2)c(=O)[nH]1 (stereo unspecified) | -0.345% | 30.7% |
| Cc1cccc(OCCNC(=O)CN2CCCC2Cn2cccn2)c1 (stereo unspecified) | -1.71% | -0.164% |
| CN(C)C(=O)COCc1cncc2c1CCN(Cc1cnn(C)c1)C2 | 6.12% | -43% |
| Cc1ccc(C(CNCc2ccncc2)N2CCOCC2)s1 (stereo unspecified) | 2.18% | -29.8% |
| CCn1cc(CNC2CC(=O)N(CCc3cccc(Cl)c3)C2)cn1 (stereo unspecified) | -2.05% | -2.75% |

— ChEMBL document CHEMBL3988442, “University of Dundee, Small-Polar-MMV Screening Library” (2021)
